This note sets out measurements from PubChem BioAssay.

Some of the results follow. A number with no mark means an inactive call. The source made the active and inactive calls.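 The calls were made as follows, unless noted: active = membrane potential signal drops by more than 5 SD from the mean control signal, in both duplicate plates; inactive = the rest.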

Assay [1] can be described thus: nonspecific voltage dye response without TRPC6 – cell-based, parental HEK293, counter-screen for TRPC6 modulator project, confirmation (AID 488924;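 active = membrane potential signal moves up or down beyond 5 SD from buffer-only wells, on both duplicate plates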). Particulars: parental HEK293, membrane potential dye fluorescence; at 10 µM. (Counterscreens check selectivity or assay interference.)
Assay [2] is described as follows: membrane potential response modulators in host HEK293 cells – cell-based, second counter-screen, parental HEK293, membrane potential dye, counter-screen for TRPC6 modulator project, confirmation (AID 488926).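 As to inhibition: plate controls were acetylcholine ECmax control wells for no effect and buffer only wells for full effect.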 The settings on record: parental HEK293, membrane potential dye fluorescence, at 10 µM, after compound, maximal acetylcholine stimulation; hits give high values.

The test system of assay [3] is Transient receptor potential cation channel subfamily C member 4 (mouse). Briefly: off-target membrane potential effects via mouse TRPC4 – cell-based, HEK293 TRPC4/mu-opioid, membrane potential dye, selectivity assay for TRPC6 modulator project, confirmation (AID 488927;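 active = membrane potential signal moved up or down beyond 5 SD of buffer control wells, in both duplicate plates, actives on both sides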;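 as to percent change from control (negative = decrease, positive = increase): plate controls were assay buffer wells for no effect and DAMGO maximal-effect wells for full effect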). The settings on record: membrane potential fluorescence, at 10 µM.
In assay [4] the test system is TRPC4 (transient receptor potential cation channel C4), mouse. The experiment in a line: DAMGO-evoked mouse TRPC4 response blockade – cell-based, second screen, HEK293 TRPC4/mu-opioid, membrane potential dye, selectivity assay for TRPC6 modulator project, confirmation (AID 488928;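 active = drop in membrane potential signal beyond 5 SD of the control wells in both duplicate plates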;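 also: TRPC4 counter screen for TRPC6 hits run under conditions tuned for TRPC6 not TRPC4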). Particulars: membrane potential dye fluorescence, at 10 µM, stimulated with maximal-effect DAMGO; hits give high values.

Assay [5] concerns the target Short transient receptor potential channel 6 (Mus musculus) (UniProt Q61143). Briefly: blockers of TRPC6 cation channel activity – HEK293 cells, membrane potential dye, duplicate, confirmation (AID 488960;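 active = fluorescence ratio falls more than 5 SD below the full-stimulation control mean, in both duplicate runs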;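 as to inhibition: integrated fluorescence ratio of peak minus minimum over baseline after agonist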). Particulars: ACh-evoked depolarization, at 10 µM; hits give high values.
Assay [6] shares this target. The experiment in a line: mouse TRPC6 channel activators, confirmation, HEK293 cells, membrane potential dye, duplicate (AID 488961;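 active = ratio signal rise beyond 5 SD above unstimulated control wells' mean, seen in both duplicate runs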). Particulars: HEK293-TRPC6 membrane potential dye fluorescence, FDSS, at 10 µM; hits give high values.

Sequence of Short transient receptor potential channel 6 (Mus musculus) (Q61143 whole entry, looked up): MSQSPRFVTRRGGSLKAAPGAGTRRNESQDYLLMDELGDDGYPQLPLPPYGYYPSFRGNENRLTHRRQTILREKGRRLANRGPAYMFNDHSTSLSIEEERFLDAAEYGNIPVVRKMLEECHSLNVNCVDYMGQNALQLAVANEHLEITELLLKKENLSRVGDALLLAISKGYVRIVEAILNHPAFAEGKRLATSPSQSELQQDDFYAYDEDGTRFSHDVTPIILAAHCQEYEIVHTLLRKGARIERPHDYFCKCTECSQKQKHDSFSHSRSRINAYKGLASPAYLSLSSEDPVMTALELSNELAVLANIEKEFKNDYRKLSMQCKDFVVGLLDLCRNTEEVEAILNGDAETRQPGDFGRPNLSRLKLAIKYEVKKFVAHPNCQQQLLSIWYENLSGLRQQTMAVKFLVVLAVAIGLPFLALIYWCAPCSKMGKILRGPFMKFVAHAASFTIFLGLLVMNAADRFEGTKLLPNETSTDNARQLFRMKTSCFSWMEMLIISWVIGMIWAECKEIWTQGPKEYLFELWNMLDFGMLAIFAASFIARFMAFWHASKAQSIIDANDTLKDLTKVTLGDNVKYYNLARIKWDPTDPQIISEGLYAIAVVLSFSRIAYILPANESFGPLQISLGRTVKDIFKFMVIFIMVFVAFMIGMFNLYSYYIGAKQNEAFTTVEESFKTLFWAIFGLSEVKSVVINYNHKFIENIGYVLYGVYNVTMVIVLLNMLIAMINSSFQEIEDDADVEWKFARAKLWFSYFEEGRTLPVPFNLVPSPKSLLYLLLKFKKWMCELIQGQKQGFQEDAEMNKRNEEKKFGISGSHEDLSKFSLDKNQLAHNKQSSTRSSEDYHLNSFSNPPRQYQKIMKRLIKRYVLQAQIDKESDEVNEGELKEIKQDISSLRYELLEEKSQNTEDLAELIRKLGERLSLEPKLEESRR

Regarding `CN(C)c1cc(N)c2ccccc2n1` (tested in a mixture with another compound), the membrane potential signal change in assay [1] was -230% (active). Also, the result in assay [2] and in assay [6] was inactive. Besides, the percent change from control (negative = decrease, positive = increase) in assay [3] was -40.5% (active). Moreover, the results for the inhibition in assay [4] and in assay [5] were 82% (active) and 69.5% (active), respectively.

Turning to `Cc1cc(C)c2nc3nc(C)cc(C)c3c(N)c2c1`, the result in assay [1], in assay [5] and in assay [6] was inactive. The inhibition (usually the relative decrease from the control value, in per cent) in assay [2] is 76.5% (active); in assay [4], 48% (active). In assay [3], the percent change from control (negative = decrease, positive = increase) is -31% (active).

With `Cc1ccc(NC(=S)N(CCCN2CCCC2)Cc2cccn2Cc2ccc(Cl)cc2)cc1`, the outcome in assay [1], in assay [2], in assay [3], in assay [5] and in assay [6] was inactive. For the same compound, the inhibition in assay [4] is 47.5% (active).

As to `CCOC(=O)C1=NN(c2ccc(Cl)cc2)/C(=C/C2=NCCc3cc(OC)c(OC)cc32)S1`, the result in assay [1], in assay [2], in assay [4], in assay [5] and in assay [6] was inactive. The percent change from control (negative = decrease, positive = increase) in assay [3] was -15.5% (active).

Turning to `O=C(c1ccc(-n2cnnn2)cc1)N1CCN(C(c2ccccc2)c2ccccc2)CC1`, the membrane potential signal change in assay [1] was 251% (active). The inhibition in assay [2] is 71% (active); in assay [5] it was 44.5% (active). In addition, the percent change from control (negative = decrease, positive = increase) in assay [3] is 18.5% (active). The compound was classed as inactive in assay [4].

For `O=C(C1CCN(S(=O)(=O)Cc2ccccc2)CC1)N1CCCc2ccccc21`, the membrane potential signal change in assay [1] is 90% (active). For the same compound, the result in assay [2], in assay [4], in assay [5] and in assay [6] was inactive. Besides, the percent change from control (negative = decrease, positive = increase) in assay [3] was 8.5% (active).

For the compound `N=c1c2c3c(sc2nc2n1CCCCC2)CCCC3`, the membrane potential signal change in assay [1] is -118% (active). Also, the outcome in assay [2] and in assay [6] was inactive. Moreover, the percent change from control (negative = decrease, positive = increase) in assay [3] is -22.5% (active). Also, the inhibition in assay [4] is 55.5% (active); in assay [5], 61% (active).

Turning to `O=C1CN(C(=O)c2ccccc2F)C(c2ccc(F)cc2)c2cc(F)ccc2N1` (stereo not drawn), in assay [1], the membrane potential signal change is 106% (active). Moreover, the outcome in assay [2], in assay [4], in assay [5] and in assay [6] was inactive. Also, the percent change from control (negative = decrease, positive = increase) in assay [3] is 26.5% (active).

With `N=c1n(CCc2ccccc2)c2ccccc2n1Cc1ccccc1F`, in assay [1], the membrane potential signal change is 129% (active). Further, the result in assay [2] was inactive. Besides, the percent change from control (negative = decrease, positive = increase) in assay [3] was 20.5% (active). The inhibition in assay [4] was 90.5% (active); in assay [5], 66.5% (active).

`O=C(O)c1ccc(NC(=O)c2ccc(COc3ccc(Cl)cc3)o2)cc1`: the result in assay [1], in assay [2], in assay [3], in assay [4], in assay [5] and in assay [6] was inactive.

In the case of `CCOc1ccc(/C(O)=C2/C(=O)C(=O)N(Cc3cccnc3)C2c2ccc(N(C)C)cc2)c(C)c1` (stereo not drawn), the outcome in assay [1], in assay [2], in assay [3], in assay [4], in assay [5] and in assay [6] was inactive.

In the case of `O=S(=O)(c1cccc(Cn2nnc(-c3ccc(F)cc3)n2)c1)N1CCOCC1`, the result in assay [1], in assay [2], in assay [3], in assay [4], in assay [5] and in assay [6] was inactive.

On to `Clc1ccc(-n2nnnc2-c2cnc(-c3ccccn3)nc2-c2cccs2)cc1`, for which the membrane potential signal change in assay [1] is 133% (active). The outcome in assay [2], in assay [4] and in assay [5] was inactive. In assay [3], the percent change from control (negative = decrease, positive = increase) was 19.5% (active).

On to `COc1ccc(Cl)cc1NC(=O)CCS(=O)(=O)c1cc2c(cc1C)NC(=O)CO2`, for which the result in assay [1], in assay [2], in assay [4], in assay [5] and in assay [6] was inactive. In assay [3], the percent change from control (negative = decrease, positive = increase) was -9.5% (active).

Consider `OCCC1CN(Cc2ccc3nsnc3c2)CCN1C1CCCCC1` (stereo not drawn), for which, in assay [1], the membrane potential signal change was 109% (active). Also, the outcome in assay [2] and in assay [5] was inactive. Also, the percent change from control (negative = decrease, positive = increase) in assay [3] is 18% (active). For the same compound, the inhibition in assay [4] was 37% (active).

Take `C/C(=N\Nc1nc2ccccc2[nH]1)c1cccs1`: the membrane potential signal change in assay [1] is -108% (active). Moreover, the inhibition in assay [2] is 73.5% (active); in assay [4], 85% (active); in assay [5], 76% (active). Also, the percent change from control (negative = decrease, positive = increase) in assay [3] was -24% (active). Also, the result in assay [6] was inactive.

Turning to `Cc1cccc(NC(=S)NCCN(C2CCCCC2)C2CCCC2)c1`, the membrane potential signal change in assay [1] is 129% (active). In assay [2], the outcome was inactive. The percent change from control (negative = decrease, positive = increase) in assay [3] is 24.5% (active). Further, the results for the inhibition in assay [4] and in assay [5] were 68.5% (active) and 44.5% (active), respectively.

Regarding `Cc1nc(C(=O)NCc2ccccc2)sc1C1(C)CC(c2cccnc2)=NO1` (stereo not drawn), the result in assay [1], in assay [3] and in assay [4] was inactive. Also, the inhibition in assay [2] is 97.5% (active); in assay [5] it was 114% (active).

Regarding `CSCCC(NC(=O)c1ccc(=O)n(C)n1)c1nc2ccccc2[nH]1` (stereo not drawn), the result in assay [1], in assay [2], in assay [3], in assay [4], in assay [5] and in assay [6] was inactive.

For the compound `COc1ccc(Br)cc1/C=N/n1c(C)nnc1C`, the outcome in assay [1], in assay [2], in assay [4] and in assay [5] was inactive. For the same compound, in assay [3], the percent change from control (negative = decrease, positive = increase) was 10% (active).

As for `CCC(C)(C)NC(=O)CN(C(=O)CCC(=O)Nc1nccs1)c1ccc2c(c1)OCO2`, the result in assay [1], in assay [2], in assay [3], in assay [4], in assay [5] and in assay [6] was inactive.

With `CCOc1nc(NCCN2CCOCC2)nc(Nc2ccc(C)cc2)n1`, in assay [1], the membrane potential signal change is 98% (active). The result in assay [2], in assay [4] and in assay [5] was inactive. In addition, the percent change from control (negative = decrease, positive = increase) in assay [3] was 15% (active).

As to `CCCCc1nc(NCCN)c(C#N)c2c1CSC(C)(C)C2`, the result in assay [1], in assay [2], in assay [3], in assay [5] and in assay [6] was inactive. The inhibition in assay [4] is 56.5% (active).

In the case of `CC(=O)Nc1ccc(NC(=O)CN2CCCC(C)C2)c(Cl)c1` (stereo not drawn), the result in assay [1], in assay [2], in assay [3] and in assay [4] was inactive. Further, in assay [5], the inhibition is 66% (active).

For the compound `COC(=O)c1c(NC(=O)c2ccc(S(=O)(=O)N3CCOCC3)cc2)sc2c1CCN(C(C)C)C2`, the membrane potential signal change in assay [1] is -96% (active). In addition, the result in assay [2], in assay [5] and in assay [6] was inactive. Further, in assay [3], the percent change from control (negative = decrease, positive = increase) was -33% (active). Besides, the inhibition in assay [4] is 37.5% (active).

On to `O=C(NC1C2CC3CC(C2)CC1C3)c1ccc(N2CCNCC2)c([N+](=O)[O-])c1` (stereo not drawn), for which the membrane potential signal change in assay [1] was -120% (active). In addition, the result in assay [2] and in assay [6] was inactive. In assay [3], the percent change from control (negative = decrease, positive = increase) was -22% (active). The inhibition in assay [4] is 70.5% (active); in assay [5] it was 57.5% (active).

For the compound `CCCCN(C)CCCNC(=O)c1cc(-c2cccs2)nc2ccccc12`, the outcome in assay [1], in assay [2], in assay [5] and in assay [6] was inactive. Besides, the percent change from control (negative = decrease, positive = increase) in assay [3] is -13% (active). For the same compound, in assay [4], the inhibition was 65.5% (active).
